Assay results: PubChem BioAssay
Where “and” joins values, the source holds several entries; their conditions need not be identical. Equal values may be shown once. Results filed as inconclusive are left out. Calls of active or inactive are those of the source. Unless noted, the rule behind the calls is not given here.

Assays:
[1] = viability loss with induced miR-34 in A549 – imaging, A549 dox-inducible miR-34, nuclei and caspase counts, primary screen (AID 1347080;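 active = compounds whose cell count with miR-34 switched on is under 0.7 times the count with it off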); settings: A549 miR-34 inducible, Hoechst nuclei count, 48 h
[2] = MELAS cybrid and Rieske KO viability enhancers – cell-based, MELAS cybrids, Rieske KO mouse fibroblasts, CellTiter-Glo, primary screen (AID 1508586;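 active = mean z-score across replicates of 1.96 or higher in either the MELAS or the Rieske mutant cell line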;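 note: z relative to plate mean and SD of compound and empty wells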); settings: low glucose
[3] = galactose survival enhancers in mitochondrial complex I cybrids – cell-based, galactose medium, ATP luminescence, primary screen (AID 1645843;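 active = z-score of at least 1.8 in each of two replicates, scored against plate mean and spread of sample wells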;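 note: positive z means more ATP and so rescue of galactose-driven cybrid death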); settings: complex I mutant cybrid cells, 72 h, stronger effect = higher value
[4] = target: ATP-dependent translocase ABCB1 (Homo sapiens) (UniProt P08183); assay: P-glycoprotein substrate transport blockade – cell-based (AID 377; in the data active = fluorescence slope change above about 50%); settings: MDR1-expressing cells, fluorescent substrate accumulation slope; stronger effect = higher value; concentration not given here
ATP-dependent translocase ABCB1 (Homo sapiens), sequence (P08183 whole entry, looked up): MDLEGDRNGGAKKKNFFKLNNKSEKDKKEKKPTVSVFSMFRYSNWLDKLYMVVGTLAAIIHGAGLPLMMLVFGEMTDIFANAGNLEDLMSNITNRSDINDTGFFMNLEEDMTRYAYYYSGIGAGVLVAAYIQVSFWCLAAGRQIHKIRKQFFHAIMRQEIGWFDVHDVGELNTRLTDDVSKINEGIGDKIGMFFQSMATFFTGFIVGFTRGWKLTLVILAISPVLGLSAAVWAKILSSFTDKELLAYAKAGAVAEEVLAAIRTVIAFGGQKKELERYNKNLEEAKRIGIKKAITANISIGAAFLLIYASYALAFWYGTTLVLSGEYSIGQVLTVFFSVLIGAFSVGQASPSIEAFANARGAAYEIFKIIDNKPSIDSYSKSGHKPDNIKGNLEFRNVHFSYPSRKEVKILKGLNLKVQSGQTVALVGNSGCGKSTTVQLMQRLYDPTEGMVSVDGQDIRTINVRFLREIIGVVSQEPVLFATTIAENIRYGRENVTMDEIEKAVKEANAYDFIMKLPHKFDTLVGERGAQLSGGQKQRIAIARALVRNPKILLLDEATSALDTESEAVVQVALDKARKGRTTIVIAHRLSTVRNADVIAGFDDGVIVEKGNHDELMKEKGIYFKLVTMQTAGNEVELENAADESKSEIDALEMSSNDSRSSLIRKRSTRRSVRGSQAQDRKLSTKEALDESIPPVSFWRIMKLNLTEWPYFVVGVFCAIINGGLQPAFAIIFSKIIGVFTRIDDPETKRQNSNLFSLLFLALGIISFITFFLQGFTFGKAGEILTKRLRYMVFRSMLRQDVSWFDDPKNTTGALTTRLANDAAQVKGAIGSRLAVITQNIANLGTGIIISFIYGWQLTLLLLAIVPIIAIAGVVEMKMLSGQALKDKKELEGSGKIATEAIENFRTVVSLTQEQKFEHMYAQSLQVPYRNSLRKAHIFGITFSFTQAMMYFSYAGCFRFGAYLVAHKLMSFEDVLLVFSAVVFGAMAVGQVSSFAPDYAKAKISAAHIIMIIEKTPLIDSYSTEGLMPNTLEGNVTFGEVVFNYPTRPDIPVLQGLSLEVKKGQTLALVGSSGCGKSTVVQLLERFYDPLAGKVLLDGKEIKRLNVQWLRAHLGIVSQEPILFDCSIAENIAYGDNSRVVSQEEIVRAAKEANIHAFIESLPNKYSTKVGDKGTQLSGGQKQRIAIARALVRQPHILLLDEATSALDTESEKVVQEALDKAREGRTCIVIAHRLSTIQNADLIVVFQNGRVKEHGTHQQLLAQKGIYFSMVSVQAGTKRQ

[5] = compounds altering viability of human ES cells (AID 493140); settings: human embryonic stem cell survival screen; stronger effect = higher value;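 note: cells exposed to compounds for four days before counting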
[6] = P. berghei load reduction in hepatocytes – cell-based, HepG2, luciferase luminescence, HepG2 viability, primary screen (AID 624349; in the data active = parasite load remaining mostly below about 12%, no sharp cut-off; inactive = mostly above about 10%;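 note: 100% = mean of DMSO negative control wells on the same plate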); settings: P. berghei liver stage in HepG2, luciferase luminescence, concentration not given here; parasite load remaining: stronger effect = lower value; viability: measured here: HepG2 viability without parasites
[7] = compounds altering circadian rhythm period length – cell-based, LOPAC library, luminescence reporter (AID 2774); settings: circadian reporter cells, at 7 µM, actives lie on both sides;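 note: values are relative to mean of DMSO wells on each plate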
[8] = tested on: Hepatitis C virus NS3 helicase; assay: blockers of NS3h binding to ssDNA – biochemical, fluorescence polarization, LOPAC1280 library, primary screen (AID 687035; in the data active = inhibition above about 37%); settings: Purified HCV NS3 helicase, Cy5-dT15 ssDNA binding fluorescence polarization; stronger effect = higher value; concentration not given here
[9] = compounds altering Cy5-DNA-NS3h complex signal – biochemical, LOPAC1280, artefact control for HCV NS3 helicase inhibitor project (AID 687037); settings: Cy5-DNA-NS3h complex fluorescence interference counterscreen
[10] = blockers of cellular phospholipid synthesis – cell-based, LOPAC library, screen 4, primary screen (AID 1347384); settings: animal cells, phospholipid biosynthesis inhibition screen; at 10 µM
[11] = stronger effect = lower value, cell number ratio, induced over uninduced
[12] = measured here: relative caspase fold change +Dox/-Dox
[13] = measured here: total cells with miR-34 induction, stronger effect = lower value
[14] = measured here: total cells without miR-34 induction
[15] = MELAS cybrid survival, CellTiter-Glo 48 h, stronger effect = higher value
[16] = Rieske KO mouse fibroblast survival, CellTiter-Glo 72 h

Row | Structure (SMILES) | fold change [1, 11] | fold change [1, 12] | cell count [1, 13] | cell count [1, 14] | z-score [2, 15] | z-score [2, 16] | z-score [3] | fluorescence slope change [4] | survival [5] | parasite load remaining [6] | viability [6] | period change [7] | inhibition [8] | fluorescence ratio (interference) [9] | outcome [10]
1 | CCCNC1CCc2nc(N)sc2C1 (centres undefined) | 0.968 (inactive) and 0.933 (inactive) and 0.946 (inactive) | 2.07 and 1.64 and 3.69 | 9570 and 9980 and 9760 | 9890 and 10700 and 10300 | -0.192 (inactive) | 0.744 | 1.44 (inactive) and 0.095 (inactive) |  |  |  |  |  |  |  | 
2 | O=C1CC(c2ccc(O)cc2)Oc2cc(O)cc(O)c21 (centres undefined) | 0.857 (inactive) and 0.936 (inactive) | 1.25 and 0.746 | 9030 and 10100 | 10500 and 10800 | -0.339 (inactive) | 0.634 |  | 29.7% (inactive) | 12.5 (inactive) | 129% (inactive) and 75.7% (inactive) | 105% and 74.5% |  |  |  | 
3 | COc1ccc2cc(C(C)C(=O)O)ccc2c1 (centres undefined) | 0.873 (inactive) and 1.59 (inactive) and 0.829 (inactive) | 1.19 and 0.614 and 0.98 | 8070 and 7920 and 7570 | 9240 and 4980 and 9130 | -0.171 (inactive) and 0.614 (inactive) | 0.627 and 0.253 | 0.575 (inactive) |  |  | 40.8% (inactive) | 47.4% |  |  |  | 
4 | CNCCC(Oc1ccccc1C)c1ccccc1 (centres undefined) | 1.03 (inactive) and 0.898 (inactive) and 0.925 (inactive) | 1.24 and 2 and 2.24 | 9740 and 9090 and 9100 | 9500 and 10100 and 9850 | -0.0629 (inactive) | -0.0775 | -0.235 (inactive) and -0.28 (inactive) |  |  |  |  | 0.255 h (inactive) | -5% (inactive) | 0.9 (inactive) | inactive
5 | C[C@]12C=CC(=O)C=C1CC[C@@H]1C2=CC[C@]2(C)[C@@H](C(=O)CN3CCN(c4cc(N5CCCC5)nc(N5CCCC5)n4)CC3)CC[C@@H]12 | 0.983 (inactive) and 1.04 (inactive) | 0.64 and 0.868 | 8450 and 5900 | 8600 and 5690 |  |  | 1.27 (inactive) |  |  |  |  | 0.075 h (inactive) | -5% (inactive) | 0.9 (inactive) | inactive
6 | O=C1c2c(O)cc(O)cc2OC(c2ccc(O)c(O)c2)C1O (centres undefined) |  |  |  |  | -0.361 (inactive) | 0.683 | 0.265 (inactive) and -0.07 (inactive) and 0.43 (inactive) |  |  |  |  | -0.11 h (inactive) | -3% (inactive) | 1 (inactive) | inactive
7 | CN(CC=CC#CC(C)(C)C)Cc1cccc2ccccc12 | 0.964 (inactive) and 0.918 (inactive) and 0.968 (inactive) | 2.12 and 1.02 and 0.751 | 9310 and 7680 and 9620 | 9660 and 8370 and 9940 | -0.142 (inactive) and -0.315 (inactive) | -0.993 and 0.763 | -1.88 (inactive) |  |  |  |  |  |  |  | 
8 | CCN(CC)CCOc1ccc(/C(=C(/Cl)c2ccccc2)c2ccccc2)cc1 | 0.802 (inactive) and 0.892 (inactive) | 1.39 and 1.34 | 7010 and 7690 | 8740 and 8620 | -1.93 (inactive) and -1.91 (inactive) | -0.316 and -1.39 | -2.19 (inactive) | 69.8% (active) | 1.25 (inactive) | 5.86% (inactive) and 13.7% (inactive) and 1.37% (inactive) | 83.4% and 76% and 71% |  |  |  | 
9 | CN(C)S(=O)(=O)c1ccc2c(c1)/C(=C/c1cc3c([nH]1)CCCC3)C(=O)N2 | 0.998 (inactive) and 0.964 (inactive) | 1 and 1.24 | 3800 and 4420 | 3810 and 4590 |  |  | 1 (inactive) |  |  | 43.1% (inactive) | 152% | -0.01 h (inactive) | -2% (inactive) | 1 (inactive) | active
10 | CC(N)C1CCC(C(=O)Nc2ccncc2)CC1 (centres undefined) | 0.953 (inactive) and 0.841 (inactive) | 1.2 and 0.911 | 10100 and 7170 | 10600 and 8530 | -0.271 (inactive) | 0.184 | -0.475 (inactive) |  |  |  |  | 0 h (inactive) | -1% (inactive) | 1 (inactive) | inactive
11 | CC1CNCCN1S(=O)(=O)c1cccc2cnccc12 (centres undefined) | 1.06 (inactive) and 1.03 (inactive) | 1.18 and 0.538 | 11400 and 1600 | 10700 and 1550 |  |  | -1.29 (inactive) |  | 216 (active) |  |  | 0.05 hour (inactive) and -0.065 hour (inactive) | -1% (inactive) | 0.9 (inactive) | inactive
12 | CCCCCC(O)CCCC(=O)O (centres undefined) | 0.96 (inactive) and 0.942 (inactive) | 0.791 and 1.2 | 9800 and 6140 | 10200 and 6510 |  |  | 0.165 (inactive) |  |  |  |  | -0.17 h (inactive) | -4% (inactive) | 1 (inactive) | inactive
13 | CNC(=O)[C@H]1O[C@@H](n2cnc3c(NCc4cccc(I)c4)ncnc32)C(O)[C@H]1O (some centres undefined) | 1.05 (inactive) and 1.03 (inactive) | 0.68 and 1.21 | 10000 and 5680 | 9560 and 5540 |  |  | 2.43 (active) |  |  |  |  | -0.015 h (inactive) | -2% (inactive) | 0.9 (inactive) | inactive
14 | O=c1onc2n1-c1cc(Br)ccc1OC2 | 1.09 (inactive) and 0.947 (inactive) | 1.04 and 0.916 | 11200 and 5950 | 10300 and 6280 |  |  | 0.095 (inactive) |  |  |  |  | 0.015 h (inactive) | -4% (inactive) | 1 (inactive) | inactive
15 | C[C@H]1[C@H](NC(=O)/C(=N\OC(C)(C)C(=O)O)c2csc(N)n2)C(=O)N1S(=O)(=O)O | 0.907 (inactive) and 0.865 (inactive) | 1.09 and 1.14 | 8940 and 9450 | 9850 and 10900 | 0.296 (inactive) and 0.337 (inactive) | 0.0689 and -0.343 | 0.06 (inactive) |  | 21.6 (inactive) | 29.2% (inactive) and 123% (inactive) and 17.7% (inactive) | 47.3% and 89% and 68% |  |  |  | 
16 | CSC(=N)N | 1 (inactive) and 0.925 (inactive) | 1.64 and 1.46 | 10600 and 5770 | 10500 and 6230 |  |  | 0.095 (inactive) |  |  |  |  | -0.11 h (inactive) | -4% (inactive) | 1 (inactive) | inactive
17 | CC(C)(C)c1onc(OCP(=O)(O)O)c1CC(N)C(=O)O (centres undefined) | 1.04 (inactive) and 0.947 (inactive) | 1.07 and 1.18 | 10900 and 10600 | 10500 and 11200 |  |  | 0.82 (inactive) and 0.145 (inactive) |  |  |  |  | -0.03 h (inactive) | -3% (inactive) | 0.9 (inactive) and 1 (inactive) | inactive
18 | CCCCC[C@H](O)/C=C/[C@@H]1[C@@H](C/C=C\CCCC(=O)O)[C@@H](O)C[C@H]1O |  |  |  |  | -0.59 (inactive) | -0.344 | 0.625 (inactive) |  | 95.3 (inactive) | 32.1% (inactive) | 102% |  |  |  | 
